Bioassay records: PubChem BioAssay, several laboratories
PP5 primary – PP5 phosphatase inhibitors, primary screen, biochemical, fluorescence | purified PP5c, OMFP substrate fluorescence | inhibition, % at 6.7 µM | Serine/threonine-protein phosphatase 5 (Homo sapiens), P53041 | 320,000 compounds, 0.18% hits;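 active = inhibition above the campaign's mean inhibition across all tested compounds plus 3 SD, cut at about 9.5% in these data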;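 note: 0% = DMSO only and 100% = 100 µM cantharidin control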
Rev-erbA mod – modulators of Rev-erb alpha DNA binding, primary screen, biochemical, FITC-DNA, fluorescence polarization, uHTS. Rev-erbα–FITC-DNA binding, 90 min. activity, % at 10 µM. 370,000 compounds, 0.79% hits;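 active = activity above about 14%, limit read from the data; passing the limit was not always enough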;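 note: 0% = DMSO wells with 35 nM protein and 100% = DMSO wells with 750 nM protein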
JMJD2C inh – inhibitors of GASC-1 histone demethylase, primary screen, biochemical, fluorescence, DELFIA europium | 330,000 compounds, 0.069% hits | GST-JMJD2C(1-420) H3K9me3 demethylation | inhibition, % at 2.35 µM | AID 2099, 2009 | Lysine-specific demethylase 4C (Homo sapiens), Q9H3R0;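 active = more than half of a compound's replicate wells show inhibition beyond 50%, single wells judged on their own value; inconclusive = some, but no more than half, of replicates pass 50% inhibition; inactive = no replicate passes 50% inhibition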;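 note: signal counts dimethyl H3K9 product captured on neutravidin plate; 0% = median of DMSO wells and 100% = 0.3 times that DMSO median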
proKLK7 act – proKLK7 zymogen activators, primary screen, biochemical, fluorescence intensity | Kallikrein-7 (Homo sapiens), P49862 | activation, % at 7 µM | AID 652039, 2013 | purified proKLK7, EDANS-DABCYL substrate fluorescence; 100% is mature enzyme control, 0% vehicle | 370,000 compounds, 0.9% hits;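 active = activation above the mean of all tested compounds plus 3 SD, computed per campaign excluding outliers beyond control limits, cut at about 13% in these data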
Target sequence (P49862 whole entry, looked up): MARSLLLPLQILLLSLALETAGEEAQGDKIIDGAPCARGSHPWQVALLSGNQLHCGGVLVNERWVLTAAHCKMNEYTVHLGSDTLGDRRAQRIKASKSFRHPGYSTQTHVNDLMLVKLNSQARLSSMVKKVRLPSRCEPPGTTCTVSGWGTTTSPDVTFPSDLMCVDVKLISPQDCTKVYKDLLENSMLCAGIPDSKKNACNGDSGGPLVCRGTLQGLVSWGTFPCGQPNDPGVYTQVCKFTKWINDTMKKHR
PG9 binder – binders of HIV-1 gp120 antibody PG9, primary screen, biochemical, TR-FRET; 360,000 compounds, 0.43% hits; inhibition, % at 6.7 µM; TR-FRET gp120-PG9 antibody binding; in the data active = inhibition above about 8.5%
PP1 inh – PP1-alpha phosphatase inhibitors, primary screen, counter-screen for PP5 inhibitor project, biochemical, fluorescence, OMFP substrate, single point; purified PP1alpha; Serine/threonine-protein phosphatase PP1-alpha catalytic subunit (Homo sapiens), P62136; inhibition, % at 6.7 µM; 320,000 compounds, 0.9% hits;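 active = inhibition above the mean inhibition of all tested compounds plus 3 SD, computed separately for each screening campaign, cut at about 15% in these data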
Target sequence (P62136 whole entry, looked up): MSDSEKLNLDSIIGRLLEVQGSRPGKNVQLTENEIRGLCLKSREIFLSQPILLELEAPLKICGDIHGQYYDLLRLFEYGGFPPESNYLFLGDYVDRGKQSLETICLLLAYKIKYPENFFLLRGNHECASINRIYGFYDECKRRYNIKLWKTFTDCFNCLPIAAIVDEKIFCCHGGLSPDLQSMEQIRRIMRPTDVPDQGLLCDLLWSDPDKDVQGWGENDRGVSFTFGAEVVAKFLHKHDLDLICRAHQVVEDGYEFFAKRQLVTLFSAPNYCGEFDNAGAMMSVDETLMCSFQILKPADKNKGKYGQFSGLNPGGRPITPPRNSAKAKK
proKLK7 act conf – proKLK7 zymogen activators, confirmation, biochemical, fluorescence intensity, triplicate. shares compounds with proKLK7 act. purified proKLK7, EDANS-DABCYL substrate fluorescence; scaled: vehicle 0, mature enzyme 100. activation, % at 7 µM. 3,200 compounds, 68% hits;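 active = activation, as change over the incubation, above the mean of all tested compounds plus 3 SD, cut at about 13% in these data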
EDANS-DABCYL int – EDANS-DABCYL substrate optical interference, artefact control for kallikrein-7 zymogen activator project, biochemical, fluorescence intensity, high throughput; shares compounds with proKLK7 act; no enzyme, 4 h; solvent 0%, active enzyme control 100%; activation, % at 7 µM; 3,200 compounds, 80% hits; AID 686952, 2013;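 active = activation above the all-compound mean plus 3 SD, ignoring values outside control-based bounds, cut at about 4.8% in these data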;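 note: value is the 4 h activation minus the activation read at time zero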
Active calls of the source: *; ? = inconclusive; nt = not tested or not shown. A selection: hits, their analogues and other compounds. The true share with any hit is near 2.8%.

SMILES | PP5 primary | Rev-erbA mod | JMJD2C inh | proKLK7 act | PG9 binder | PP1 inh | proKLK7 act conf | EDANS-DABCYL int
O=C(NCC(c1ccccc1)c1ccccc1)[C@H](Cc1ccccc1)NC1(C(=O)NC2CCCCC2)CCCC1 | nt | 2 | nt | nt | nt | nt | nt | nt
CCOC(=O)c1cnc(-n2nc(C)cc2C)nc1N(C)C | 1 | -6 | 17 | 0 | 1 | 4 | nt | nt
COCCN(CCOC)C(=O)c1cc2c(=O)n3ccccc3nc2s1 | -2 | -6 | -9 | 9 | 0 | -4 | nt | nt
COc1cc2sc3cc(NCC[C@@H]4CCCN4C)ccc3c(=O)c2cc1OC | nt | -31 | 20 | 21* | -2 | nt | -68 | -65
Nc1ncc(-c2ccc(F)cc2)nc1N1CCN(CCO)CC1 | nt | -1 | nt | 24* | -1 | nt | 8 | 11*
O=C(O)c1cc2ccc3ccccc3c2oc1=O | 0 | 7 | 8 | 31* | 1 | -3 | 79* | 82*
COc1cccc2sc3cc(NCc4ccc5c(c4)OCO5)ccc3c(=O)c12 | nt | 2 | -23 | 42* | -1 | nt | 47* | 46*
O=C1CCCC2=C1C(c1ccc(O)cc1)c1c(ccc3ccccc13)N2 (centres undefined) | 0 | 4 | 0 | 20* | -2 | 0 | -38 | -36
COc1cccc2c(=O)n(CC(=O)N3CCc4ccccc43)ccc12 | -1 | 6 | 1 | 0 | -2 | 1 | nt | nt
COc1ccc(/C=N/N2C(=O)CSC2=S)cc1 | -1 | 5 | -1 | 1 | -1 | -2 | nt | nt
CN(C)c1ccc(N=Nc2ccccc2C(=O)OCC(=O)NC2CCCC2)cc1 | 3 | 22 | 2 | 1 | 0 | 2 | nt | nt
Cn1c(C(=O)NC2CCCCC2)cc2c(=O)n3ccccc3nc21 | 1 | -1 | -10 | 83* | 3 | 0 | 81* | 75*
CCN(CC)CCCNC(=O)C1CCN(C(=O)c2oc3cc4sc(N(C)C)nc4cc3c2C)CC1 | 3 | -3 | -2 | 13* | 1 | -2 | 12 | 9.0*
Cc1c[nH]c2cccc(-c3c(Cl)cccc3Cl)c12 | nt | 17 | nt | 1 | nt | nt | nt | nt
CCOC(=O)[C@@]12CCC3=C1N(CCC3)C(=O)[C@H](CC(=O)NCCCN1CCCC1=O)C2 | nt | 0 | nt | 0 | nt | nt | nt | nt
Cc1ccccc1C(=O)N(C)[C@H]1C[C@H]2c3[nH]c4ccccc4c3CCN2C(=O)[C@H]1[C@H](C)O | nt | 5 | nt | 78* | 0 | nt | 27* | 27*
CCc1cc(=O)oc2c3c(cc(OCC(=O)NC4CC4)c12)OC(C)(C)CC3 | 7 | -11 | 103 | 13* | 1 | -7 | -86 | -109
CC(=O)NC(CC(=O)NCCc1ccccc1)c1ccccc1 (centres undefined) | nt | -5 | -3 | 0 | 1 | nt | nt | nt
O=C1c2ccccc2NC(c2cccc(O)c2)N1c1ccccc1 (centres undefined) | 2 | 4 | 2 | 44* | 1 | 0 | 12 | 15*
CC1(C)CC(=O)C2=C(C1)OC(N)=C(C#N)C2c1cc2c(cc1[N+](=O)[O-])OCO2 (centres undefined) | 3 | 5 | -2 | 108* | -20 | 1 | 65* | 66*
COC(=O)Cn1cnc2c(NC(=O)c3ccccc3)ncnc21 | nt | 1 | nt | 0 | 0 | nt | nt | nt
CCc1ccc(Cn2c(=O)n(Cc3ccc(C(=O)NCCCOC)cc3)c(=O)c3ccccc32)cc1 | nt | 4 | nt | 1 | nt | nt | nt | nt
O=C(NCc1cccnc1)/C(=C/c1ccc(-c2cccc(C(F)(F)F)c2)o1)NC(=O)c1ccccc1 | 7 | 3 | 7 | -3 | 0 | 7 | nt | nt
Cc1cccc(NC(=O)CNC(=O)COc2ccc(C(=O)c3ccc(F)cc3)cc2)c1C | -2 | 4 | -6 | 0 | 5 | 0 | nt | nt
C[C@H](O)[C@@H]1C(=O)N2CCc3c([nH]c4ccccc34)[C@@H]2C[C@@H]1N(C)Cc1ccc2c(c1)OCO2 | nt | 1 | nt | 26* | -3 | nt | 4 | 3
SMILES | PP5 primary | Rev-erbA mod | JMJD2C inh | proKLK7 act | PG9 binder | PP1 inh | proKLK7 act conf | EDANS-DABCYL int
CCOC(=O)c1sc(NC(=O)CN2C(=O)NC3(CC(C)CC(C)(C)C3)C2=O)c(C(=O)OCC)c1C (centres undefined) | 3 | 2 | 9 | -1 | -1 | -1 | nt | nt
Cc1c(O)c(=O)c2ccccc2n1C | 1 | -2 | -2 | 92* | 4 | 5 | 73* | 64*
Cn1c(=O)c2cc(NC(=O)NCc3ccc(F)cc3)ccc2n1C | nt | -1 | nt | 39* | -1 | nt | 31* | 36*
CC(=O)c1ccc2c(c1)C1C=CCC1C(c1ccncc1)N2 (centres undefined) | 2 | 1 | 3 | 1 | 0 | 2 | nt | nt
COC(=O)c1sc(N)c(C(=O)OC)c1COC(=O)[C@@H](NS(=O)(=O)c1cccc(Cl)c1)C(C)C | 3 | -5 | 0 | 0 | 0 | 2 | nt | nt
CCCc1cc(=O)oc2c(CN3CCN(C)CC3)c(O)c(Cl)cc12 | -2 | -5 | 6 | 60* | 1 | -3 | 71* | 76*
Cc1cccc2nc(Cn3c(=O)n(CCC(=O)NCc4ccco4)c(=O)c4sccc43)cc(=O)n12 | 1 | 4 | 2 | 1 | 0 | -1 | nt | nt
CN(C(=O)c1ccncc1)c1nnc(-c2cnccn2)s1 | -2 | 0 | 6 | 33* | 1 | -3 | 77* | 82*
CCOC(=O)c1ccc(N(CC(C)O)CC(C)O)cc1 (centres undefined) | nt | -8 | nt | nt | nt | nt | nt | nt
CCNC(=S)NNC(=O)c1cc(Br)cs1 | 1 | -5 | -2 | 13* | 0 | 0 | 6 | 6.5*
Cc1cccc(C)c1NC(=O)CN(C)C(=O)c1ccc(NS(=O)(=O)c2ccc3[nH]c(=O)[nH]c3c2)cc1 | -1 | -3 | 5 | 0 | -2 | -3 | nt | nt
CC(=O)N(C)C[C@@H]1OCc2ccccc2-c2c(n(C)c3ccccc23)C(=O)N([C@@H](C)CO)C[C@@H]1C | nt | -1 | nt | 0 | 1 | nt | nt | nt
CN(C)C(=O)COc1ccc2cc(-c3ccccc3)c(=O)oc2c1 | -1 | 2 | 0 | 33* | 2 | 1 | 66* | 74*
Cc1cc(O)cc(=O)n1-c1cccc(C(F)(F)F)c1 | nt | 4 | nt | -1 | -1 | nt | nt | nt
COc1cccc(/C=C2\CC3(OC(=O)c4ccccc4)CCCN2C3)c1 (centres undefined) | nt | 0 | nt | 0 | nt | nt | nt | nt
N#CC1=C(SCC(=O)c2cc3ccccc3oc2=O)NC(=O)C(C#N)C12CCCC2 (centres undefined) | 1 | 2 | -6 | 27* | -1 | 4 | 55* | 54*
